Data as given in the supplement of paper PMC6763611.

What follows are compounds tested on Plasmodium falciparum NF54 (assay: growth inhibition relative to untreated control; higher = more inhibition). Conditions: 1 µM; MM + chorismate end-products (CM screening medium); 72 h.
Outline: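 Growth inhibition was measured by SYBR Green fluorescence, normalised to untreated wells and corrected for background from uninfected erythrocytes. The parasites were P. falciparum NF54 ring stages (1% hematocrit, 1% parasitemia) exposed to single 5 μM or 1 μM doses of test compounds for 72 h at 37 °C, in either minimal RPMI or minimal RPMI containing 2.2 μM folate, 7.3 μM pABA, 7.3 μM pHBA, 111 μM tyrosine, 90 μM phenylalanine and tryptophan.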
`COc1cc(C2=NCCN2)cc2cc(-c3ccc(C4=NCCN4)cc3)oc12` gave a growth inhibition of 78%.
Work on `O=C(Nc1nc(-c2ccccn2)cs1)C1CC1c1ccccc1F` (stereo not drawn) yielded a growth inhibition of 16%.
For `CCCn1c(NC(=O)c2ccc3ccccc3n2)nc2ccccc21`, the growth inhibition was 38.2%.
With `Cc1cc(Cl)c(S(=O)(=O)N2CCCC2)cc1OCC(=O)NC1CCCCC1` the growth inhibition was 71.3%.
Work on `COc1cc(NC(=O)Cc2nn(C)c(=O)c3ccccc23)ccc1Cl` yielded a growth inhibition of 16.1%.
With `CC(C)(C)c1ccc(N[C@@H]2CCCC[C@H]2NC(=O)c2ccco2)cc1` the growth inhibition was 20.8%.
Work on `CC(C)C(Oc1cccc2ccccc12)C(=O)O` (stereo not drawn) yielded a growth inhibition of 17.4%.
Work on `Cc1cc(OCC(=O)NCc2ccccc2)c2cc(Br)ccc2n1` yielded a growth inhibition of 12.6%.
With `FC(F)(F)c1cnc(Sc2nnc(-c3ccncc3)o2)c(Cl)c1` the growth inhibition was 53%.
`Cc1cc(NC(=O)c2ccc(Oc3ccc(Cl)cc3O)o2)no1` showed a growth inhibition of 8.1%.
Work on `N#Cc1nc(-c2ccccc2F)oc1NCCc1ccccc1` yielded a growth inhibition of less than 0%.
With `Cc1nn2c(O)c3c(nc2c1-c1ccc(F)cc1)CCCC3` the growth inhibition was 11%.
`N#CCN(CCCCN1CCN(c2ccc(F)cc2)CC1)C(=O)OCc1ccccc1` gave a growth inhibition of 20.2%.
Work on `CC(C)/N=c1\cc2n(-c3ccc(Cl)cc3)c3ccccc3nc-2cc1Nc1ccc(Cl)cc1` yielded a growth inhibition of 91.5%.
Work on `O=C(Nc1ccc(C(F)(F)F)c(C(F)(F)F)c1)c1cc(Cl)ccc1O` yielded a growth inhibition of 93.1%.
`CC1=Nc2ccc(Cl)cc2C(O)(c2ccc(C)cc2)N1CCN1CCCCC1` (stereo not drawn) gave a growth inhibition of 99.9%.
`CCC(NC(=O)c1ccccc1NC(=O)c1ccc(C)cc1)C(=O)OC` (stereo not drawn) showed a growth inhibition of 97.3%.
With `COc1ccc(N(CCc2cccc(C)n2)C(=O)C2CCCCC2)cc1` the growth inhibition was 4.48%.
